# Source: ChEMBL document CHEMBL1961873, “Compounds: GSK PKIS; Assays: Nanosyn kinase panel” (2012)
# Assays:
# [1] = target: Sphingosine kinase 1 (Homo sapiens) (UniProt Q9NYA1); settings: at 1 µM;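 further: mean SPHK1 inhibition value reported from the GSK PKIS kinase panel screen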
# [2] = target: T1, Sphingosine kinase 2 (Homo sapiens) (UniProt Q9NRA0); settings: at 0.1 µM
# T1 sequence (whole entry): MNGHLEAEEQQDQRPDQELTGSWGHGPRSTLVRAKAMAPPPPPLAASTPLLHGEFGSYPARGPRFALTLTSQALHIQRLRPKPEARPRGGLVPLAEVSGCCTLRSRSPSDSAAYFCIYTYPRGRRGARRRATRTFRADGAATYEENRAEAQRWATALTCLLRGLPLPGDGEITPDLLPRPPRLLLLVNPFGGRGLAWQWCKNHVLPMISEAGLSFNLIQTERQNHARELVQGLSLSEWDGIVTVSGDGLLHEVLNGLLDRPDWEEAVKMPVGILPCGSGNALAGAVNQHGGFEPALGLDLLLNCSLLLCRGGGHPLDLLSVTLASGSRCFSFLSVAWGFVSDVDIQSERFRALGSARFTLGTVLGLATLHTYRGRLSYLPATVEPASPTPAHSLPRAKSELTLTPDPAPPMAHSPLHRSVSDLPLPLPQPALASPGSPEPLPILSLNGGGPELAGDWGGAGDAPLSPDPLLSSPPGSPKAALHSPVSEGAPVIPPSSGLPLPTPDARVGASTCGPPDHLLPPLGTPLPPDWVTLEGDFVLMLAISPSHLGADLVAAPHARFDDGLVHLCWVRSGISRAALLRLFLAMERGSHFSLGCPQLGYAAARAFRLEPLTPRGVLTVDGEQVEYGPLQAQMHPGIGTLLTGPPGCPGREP
# [3] = target: T1, Sphingosine kinase 2 (Homo sapiens); settings: at 1 µM
# [4] = target: Casein kinase II subunit alpha (Homo sapiens) (UniProt P68400); settings: at 0.1 µM
# Sequence of Casein kinase II subunit alpha (Homo sapiens) (P68400 whole entry, looked up): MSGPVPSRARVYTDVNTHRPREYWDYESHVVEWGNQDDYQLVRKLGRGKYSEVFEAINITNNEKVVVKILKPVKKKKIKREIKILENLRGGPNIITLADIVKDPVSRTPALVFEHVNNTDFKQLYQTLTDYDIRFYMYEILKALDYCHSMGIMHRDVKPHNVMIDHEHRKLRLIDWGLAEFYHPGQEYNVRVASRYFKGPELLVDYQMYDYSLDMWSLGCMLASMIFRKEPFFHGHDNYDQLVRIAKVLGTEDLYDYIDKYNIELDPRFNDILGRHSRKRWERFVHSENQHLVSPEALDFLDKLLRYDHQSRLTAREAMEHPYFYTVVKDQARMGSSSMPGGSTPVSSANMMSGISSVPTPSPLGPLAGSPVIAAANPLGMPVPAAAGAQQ
# [5] = target: Casein kinase II subunit alpha (Homo sapiens) (UniProt P68400); settings: at 1 µM
# [6] = target: T2, Inhibitor of nuclear factor kappa-B kinase subunit alpha (Homo sapiens) (UniProt O15111); settings: at 0.1 µM
# T2 sequence (whole entry): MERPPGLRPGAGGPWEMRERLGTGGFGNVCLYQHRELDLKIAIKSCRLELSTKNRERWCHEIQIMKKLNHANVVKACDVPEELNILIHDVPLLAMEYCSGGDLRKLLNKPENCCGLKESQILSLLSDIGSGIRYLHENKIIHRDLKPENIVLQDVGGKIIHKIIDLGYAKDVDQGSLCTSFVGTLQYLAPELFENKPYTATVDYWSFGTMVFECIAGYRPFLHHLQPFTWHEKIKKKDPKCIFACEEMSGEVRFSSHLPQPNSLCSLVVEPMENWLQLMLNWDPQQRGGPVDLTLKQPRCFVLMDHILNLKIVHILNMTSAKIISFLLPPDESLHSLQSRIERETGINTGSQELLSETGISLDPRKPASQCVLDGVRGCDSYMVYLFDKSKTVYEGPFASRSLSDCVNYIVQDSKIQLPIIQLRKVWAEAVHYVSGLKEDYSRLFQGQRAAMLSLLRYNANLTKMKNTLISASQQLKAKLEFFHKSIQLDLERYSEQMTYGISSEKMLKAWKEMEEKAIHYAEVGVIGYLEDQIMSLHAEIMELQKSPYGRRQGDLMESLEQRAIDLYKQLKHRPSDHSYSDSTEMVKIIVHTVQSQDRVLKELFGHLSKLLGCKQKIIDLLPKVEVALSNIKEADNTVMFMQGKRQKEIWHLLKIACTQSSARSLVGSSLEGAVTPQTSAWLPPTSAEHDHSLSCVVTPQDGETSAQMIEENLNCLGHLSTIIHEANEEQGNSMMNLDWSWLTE
# [7] = target: T2, Inhibitor of nuclear factor kappa-B kinase subunit alpha (Homo sapiens); settings: at 1 µM
# [8] = target: T3, Inhibitor of nuclear factor kappa-B kinase subunit beta (Homo sapiens) (UniProt O14920); settings: at 0.1 µM
# T3 sequence (whole entry): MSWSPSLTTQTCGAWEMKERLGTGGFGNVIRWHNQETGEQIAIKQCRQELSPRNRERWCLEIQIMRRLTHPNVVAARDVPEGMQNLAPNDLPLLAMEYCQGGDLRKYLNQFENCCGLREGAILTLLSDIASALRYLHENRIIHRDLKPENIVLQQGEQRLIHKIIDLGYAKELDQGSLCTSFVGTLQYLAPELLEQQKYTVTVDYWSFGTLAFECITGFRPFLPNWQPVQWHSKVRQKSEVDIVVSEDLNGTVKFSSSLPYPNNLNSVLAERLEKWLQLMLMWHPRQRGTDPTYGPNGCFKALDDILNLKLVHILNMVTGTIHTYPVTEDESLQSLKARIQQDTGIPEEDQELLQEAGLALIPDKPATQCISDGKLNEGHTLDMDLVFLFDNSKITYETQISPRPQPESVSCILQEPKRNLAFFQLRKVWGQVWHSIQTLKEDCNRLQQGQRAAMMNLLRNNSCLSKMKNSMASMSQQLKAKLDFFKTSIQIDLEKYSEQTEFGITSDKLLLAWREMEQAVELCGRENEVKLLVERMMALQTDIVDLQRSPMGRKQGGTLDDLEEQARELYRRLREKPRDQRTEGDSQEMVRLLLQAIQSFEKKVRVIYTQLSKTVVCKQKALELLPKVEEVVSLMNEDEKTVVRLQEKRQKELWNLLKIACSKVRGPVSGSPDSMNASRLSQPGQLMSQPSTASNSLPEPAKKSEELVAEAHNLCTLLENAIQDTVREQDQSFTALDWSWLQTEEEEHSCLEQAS
# [9] = target: T3, Inhibitor of nuclear factor kappa-B kinase subunit beta (Homo sapiens); settings: at 1 µM
# [10] = target: T4, Inhibitor of nuclear factor kappa-B kinase subunit epsilon (Homo sapiens) (UniProt Q14164); settings: at 0.1 µM
# T4 sequence (whole entry): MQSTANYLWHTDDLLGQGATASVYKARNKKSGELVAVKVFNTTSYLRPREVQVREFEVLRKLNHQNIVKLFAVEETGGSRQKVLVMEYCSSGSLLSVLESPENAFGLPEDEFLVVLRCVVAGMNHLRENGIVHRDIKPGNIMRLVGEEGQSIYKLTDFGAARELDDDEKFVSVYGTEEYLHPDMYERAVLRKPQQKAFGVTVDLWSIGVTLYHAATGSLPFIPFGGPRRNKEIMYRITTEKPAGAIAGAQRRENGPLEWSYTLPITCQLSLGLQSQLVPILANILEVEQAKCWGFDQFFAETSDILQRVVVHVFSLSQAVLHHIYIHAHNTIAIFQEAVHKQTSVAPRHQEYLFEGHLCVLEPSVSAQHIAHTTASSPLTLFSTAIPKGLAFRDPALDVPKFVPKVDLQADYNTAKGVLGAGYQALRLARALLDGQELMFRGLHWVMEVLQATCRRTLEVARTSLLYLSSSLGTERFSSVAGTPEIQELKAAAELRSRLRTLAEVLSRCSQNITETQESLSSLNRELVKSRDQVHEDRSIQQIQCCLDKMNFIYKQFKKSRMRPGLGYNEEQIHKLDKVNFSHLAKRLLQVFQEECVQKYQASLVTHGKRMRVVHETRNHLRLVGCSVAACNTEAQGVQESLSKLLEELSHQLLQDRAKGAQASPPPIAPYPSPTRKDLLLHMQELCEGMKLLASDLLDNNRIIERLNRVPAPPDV
# [11] = target: T4, Inhibitor of nuclear factor kappa-B kinase subunit epsilon (Homo sapiens); settings: at 1 µM
# [12] = target: T5, Serine/threonine-protein kinase Nek1 (Homo sapiens) (UniProt Q96PY6); settings: at 0.1 µM
# T5 sequence (whole entry): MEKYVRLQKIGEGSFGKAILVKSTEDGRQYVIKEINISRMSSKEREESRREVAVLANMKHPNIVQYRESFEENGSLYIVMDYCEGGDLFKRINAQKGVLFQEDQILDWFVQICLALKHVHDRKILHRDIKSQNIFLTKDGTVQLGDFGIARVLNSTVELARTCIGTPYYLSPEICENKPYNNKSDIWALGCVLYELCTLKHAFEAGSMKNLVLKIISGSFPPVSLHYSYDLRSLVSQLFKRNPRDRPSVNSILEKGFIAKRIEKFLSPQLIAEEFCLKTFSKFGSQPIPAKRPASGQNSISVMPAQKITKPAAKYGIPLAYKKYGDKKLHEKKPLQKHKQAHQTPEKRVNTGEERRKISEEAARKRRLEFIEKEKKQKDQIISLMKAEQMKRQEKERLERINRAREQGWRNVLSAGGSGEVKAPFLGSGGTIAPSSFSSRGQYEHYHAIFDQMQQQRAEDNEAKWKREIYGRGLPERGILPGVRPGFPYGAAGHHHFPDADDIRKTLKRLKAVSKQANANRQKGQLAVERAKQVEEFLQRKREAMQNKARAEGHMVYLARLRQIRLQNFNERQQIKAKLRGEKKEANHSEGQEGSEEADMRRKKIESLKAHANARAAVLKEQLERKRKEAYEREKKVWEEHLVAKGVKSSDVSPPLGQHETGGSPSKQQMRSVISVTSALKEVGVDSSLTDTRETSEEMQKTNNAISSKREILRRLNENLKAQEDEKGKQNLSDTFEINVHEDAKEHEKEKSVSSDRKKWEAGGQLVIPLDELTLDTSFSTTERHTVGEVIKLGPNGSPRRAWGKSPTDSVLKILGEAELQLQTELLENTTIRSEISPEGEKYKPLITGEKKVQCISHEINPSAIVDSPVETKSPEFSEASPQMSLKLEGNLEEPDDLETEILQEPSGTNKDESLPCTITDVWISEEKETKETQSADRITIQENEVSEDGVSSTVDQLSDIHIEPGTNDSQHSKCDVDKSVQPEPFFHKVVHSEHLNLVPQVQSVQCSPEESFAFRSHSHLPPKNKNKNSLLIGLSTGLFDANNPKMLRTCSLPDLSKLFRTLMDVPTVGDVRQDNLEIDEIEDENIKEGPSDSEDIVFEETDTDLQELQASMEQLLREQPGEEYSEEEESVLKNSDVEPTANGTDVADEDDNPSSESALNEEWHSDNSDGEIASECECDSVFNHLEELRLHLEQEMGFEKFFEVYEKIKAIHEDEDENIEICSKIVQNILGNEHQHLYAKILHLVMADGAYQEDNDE
# [13] = target: T5, Serine/threonine-protein kinase Nek1 (Homo sapiens); settings: at 1 µM
# [14] = target: T6, Serine/threonine-protein kinase Nek2 (Homo sapiens) (UniProt P51955); settings: at 0.1 µM
# T6 sequence (whole entry): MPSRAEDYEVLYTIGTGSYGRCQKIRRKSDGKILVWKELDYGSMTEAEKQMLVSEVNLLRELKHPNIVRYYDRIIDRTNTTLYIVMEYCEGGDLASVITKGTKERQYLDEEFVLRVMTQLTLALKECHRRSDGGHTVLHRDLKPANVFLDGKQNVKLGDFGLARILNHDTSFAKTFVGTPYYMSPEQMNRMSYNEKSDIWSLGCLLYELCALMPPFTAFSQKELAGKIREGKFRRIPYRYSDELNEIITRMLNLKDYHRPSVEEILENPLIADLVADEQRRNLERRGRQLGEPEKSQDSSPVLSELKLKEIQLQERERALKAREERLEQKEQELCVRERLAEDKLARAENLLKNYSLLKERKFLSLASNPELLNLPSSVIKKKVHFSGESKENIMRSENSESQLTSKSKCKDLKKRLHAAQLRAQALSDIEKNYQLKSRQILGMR
# [15] = target: T6, Serine/threonine-protein kinase Nek2 (Homo sapiens); settings: at 1 µM
# [16] = target: Serine/threonine-protein kinase Nek6 (Homo sapiens) (UniProt Q9HC98); settings: at 0.1 µM
# Sequence of Serine/threonine-protein kinase Nek6 (Homo sapiens) (Q9HC98 whole entry): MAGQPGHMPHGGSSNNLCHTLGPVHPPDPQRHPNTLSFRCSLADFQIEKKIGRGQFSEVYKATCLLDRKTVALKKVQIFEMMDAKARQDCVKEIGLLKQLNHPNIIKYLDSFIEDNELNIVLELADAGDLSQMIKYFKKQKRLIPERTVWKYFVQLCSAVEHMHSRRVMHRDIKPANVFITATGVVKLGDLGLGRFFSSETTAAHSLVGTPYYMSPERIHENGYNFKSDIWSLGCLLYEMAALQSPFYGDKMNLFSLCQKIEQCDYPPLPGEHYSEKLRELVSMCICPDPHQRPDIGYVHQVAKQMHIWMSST
# [17] = target: Serine/threonine-protein kinase Nek6 (Homo sapiens) (UniProt Q9HC98); settings: at 1 µM
# [18] = target: Serine/threonine-protein kinase Nek7 (Homo sapiens) (UniProt Q8TDX7); settings: at 0.1 µM
# Sequence of Serine/threonine-protein kinase Nek7 (Homo sapiens) (Q8TDX7 whole entry, looked up): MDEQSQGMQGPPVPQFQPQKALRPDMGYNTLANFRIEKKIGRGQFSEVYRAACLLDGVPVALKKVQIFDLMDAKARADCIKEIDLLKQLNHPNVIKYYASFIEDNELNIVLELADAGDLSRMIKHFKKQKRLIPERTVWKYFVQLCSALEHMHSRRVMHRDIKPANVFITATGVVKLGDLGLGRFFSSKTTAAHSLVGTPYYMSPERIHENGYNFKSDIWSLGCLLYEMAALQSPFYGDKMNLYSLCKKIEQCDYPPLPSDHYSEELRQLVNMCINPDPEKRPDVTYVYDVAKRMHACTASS
# [19] = target: Serine/threonine-protein kinase Nek7 (Homo sapiens) (UniProt Q8TDX7); settings: at 1 µM
# [20] = target: T7, Serine/threonine-protein kinase Nek9 (Homo sapiens) (UniProt Q8TD19); settings: at 0.1 µM;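 further: reported value is the mean percent inhibition of NEK9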
# T7 sequence (whole entry): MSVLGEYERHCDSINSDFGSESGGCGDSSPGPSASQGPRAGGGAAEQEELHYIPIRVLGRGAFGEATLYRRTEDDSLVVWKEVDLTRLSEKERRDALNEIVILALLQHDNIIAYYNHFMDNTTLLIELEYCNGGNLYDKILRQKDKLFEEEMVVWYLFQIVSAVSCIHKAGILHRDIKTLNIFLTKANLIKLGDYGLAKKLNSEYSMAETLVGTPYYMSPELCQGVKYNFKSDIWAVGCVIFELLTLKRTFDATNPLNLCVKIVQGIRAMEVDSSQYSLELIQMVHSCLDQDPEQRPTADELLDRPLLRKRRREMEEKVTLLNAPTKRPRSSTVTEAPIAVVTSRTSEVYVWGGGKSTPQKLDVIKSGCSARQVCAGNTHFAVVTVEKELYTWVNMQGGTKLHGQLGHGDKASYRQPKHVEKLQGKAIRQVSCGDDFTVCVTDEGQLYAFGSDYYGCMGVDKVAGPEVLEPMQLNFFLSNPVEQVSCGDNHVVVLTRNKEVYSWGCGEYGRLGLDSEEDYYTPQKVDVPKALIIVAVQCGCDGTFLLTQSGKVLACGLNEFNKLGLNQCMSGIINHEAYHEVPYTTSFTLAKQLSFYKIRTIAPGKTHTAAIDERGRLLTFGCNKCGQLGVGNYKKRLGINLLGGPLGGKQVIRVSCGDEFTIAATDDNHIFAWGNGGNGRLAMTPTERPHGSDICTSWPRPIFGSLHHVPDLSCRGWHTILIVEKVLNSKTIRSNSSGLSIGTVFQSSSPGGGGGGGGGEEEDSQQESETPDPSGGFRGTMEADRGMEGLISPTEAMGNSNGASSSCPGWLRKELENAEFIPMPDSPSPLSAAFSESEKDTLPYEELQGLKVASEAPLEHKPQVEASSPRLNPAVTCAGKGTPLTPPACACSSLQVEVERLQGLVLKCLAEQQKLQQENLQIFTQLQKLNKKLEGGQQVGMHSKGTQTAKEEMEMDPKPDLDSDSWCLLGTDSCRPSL
# Sequence of Sphingosine kinase 1 (Homo sapiens) (Q9NYA1 whole entry): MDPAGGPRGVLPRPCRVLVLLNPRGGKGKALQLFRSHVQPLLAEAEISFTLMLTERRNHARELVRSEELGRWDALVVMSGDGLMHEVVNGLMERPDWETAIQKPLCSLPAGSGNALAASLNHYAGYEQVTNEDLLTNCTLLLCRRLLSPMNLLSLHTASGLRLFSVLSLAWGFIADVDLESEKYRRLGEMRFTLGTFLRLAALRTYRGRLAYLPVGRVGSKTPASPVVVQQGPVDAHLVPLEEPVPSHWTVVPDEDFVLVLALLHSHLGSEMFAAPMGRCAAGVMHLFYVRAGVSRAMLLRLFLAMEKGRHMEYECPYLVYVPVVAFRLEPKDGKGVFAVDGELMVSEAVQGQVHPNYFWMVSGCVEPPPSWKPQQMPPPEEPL
SMILES,inhibition [1] [%],inhibition [2] [%],inhibition [3] [%],inhibition [4] [%],inhibition [5] [%],inhibition [6] [%],inhibition [7] [%],inhibition [8] [%],inhibition [9] [%],inhibition [10] [%],inhibition [11] [%],inhibition [12] [%],inhibition [13] [%],inhibition [14] [%],inhibition [15] [%],inhibition [16] [%],inhibition [17] [%],inhibition [18] [%],inhibition [19] [%],inhibition [20] [%]
Cc1cc(Cl)cc2c1NC(=O)C2=NNc1ccc(S(N)(=O)=O)cc1,-2.79,-0.11,-2.78,3.02,8.79,1.51,10.1,8.97,7.33,6.15,6.95,1.58,2.35,2.49,2.54,0.31,1.33,1.91,1.96,3.08
ON=C1CCc2cc(-c3nc(C4CCNCC4)[nH]c3-c3ccncc3)ccc21,-2.71,0.13,-0.91,-3.67,-3.6,-9.89,-1.59,6.16,4.62,1.88,2.68,0.37,-0.17,0.86,1.18,-0.82,-3.55,2.03,0.72,4.01
